Experimental data published in PubChem BioAssay (Tox21).
Results filed as inconclusive are left out. Entries that show only a call come without a potency. Calls of active or inactive are those of the source. Unless noted, the call rests on the fitted dose curve; in most records, active means well fitted inhibition curve with a large enough effect in the repeat runs; inconclusive means weak or mixed curves; inactive means no such curve, though single readings can be large or run the other way.

assay: qHTS assay to identify small molecule agonists of H2AX - cell viability counter screen (AID 1224847; calls by dose curve;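 further: wild-type CHO-K1 cells; top concentration of the series differs between compounds; nearly all actives have a fitted effect of over 30% in size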); settings: CHO-K1 viability, CellTiter-Glo luminescence, 3 h; series mostly up to 70.9 µM
In short: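 Counter-screen for viability: CellTiter-Glo ATP luminescence read after 3 h compound treatment (15-point titration, 0.76% DMSO final) of CHO-K1 cells at 37C, with 30 min room-temperature reagent incubation.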

Structure (SMILES) | Potency
CC1=CC(C)C(C=O)CC1 (stereo not drawn) | inactive
CCOC(=O)C(=O)OCC | inactive
Cn1c(N)c(N=O)c(=O)n(C)c1=O | inactive
Cc1sccc1Br | inactive
CCCCCSCCCCC | inactive
CC(=O)OCC(=O)[C@@]1(O)CCC2C3CCC4=CC(=O)CC[C@]4(C)C3[C@@H](O)C[C@@]21C (stereo partly drawn) | inactive
O=Cc1cccc([N+](=O)[O-])c1 | inactive
CN(C(=O)c1c(O)c2ccccc2n(C)c1=O)c1ccccc1 | inactive
CC(C)CCCC(C)N (stereo not drawn) | inactive
CCCCOCCOCCOCCCC | inactive
NS(=O)(=O)c1cc(C(=O)O)cc(N2CCCC2)c1Oc1ccccc1 | inactive

assay: qHTS assay to identify small molecule antagonists of the estrogen related receptor (ERR) signaling pathway from Tox21 library (AID 1224848); settings: ERR reporter cell line, luciferase antagonist mode, 18 h; series mostly up to 92.4 µM; further: nearly all actives have a fitted effect of over 50% in size
In short: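 Antagonist-mode screen of the Tox21 10K library in an NTP-provided ERR reporter cell line; 18 h compound exposure at 37 C, luminescence measured with ONE-Glo.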

Structure (SMILES) | Potency
c1ccc(CC2=NCCN2)cc1 | inactive
CCCCCCCCCCCCN(CCCCCCCCCCCC)CCCCCCCCCCCC | inactive
COC(C)(C)CCCC(C)CC=O (stereo not drawn) | inactive
C=CCS(=O)(=O)O | inactive
COCCCOCCCOC | inactive
NS(=O)(=O)c1ccc(C(=O)O)cc1 | inactive
COc1c(N2C[C@@H]3CCCN[C@@H]3C2)c(F)cc2c(=O)c(C(=O)O)cn(C3CC3)c12 | inactive
COC(=O)c1ccc(C)cc1C1=NC(C)(C(C)C)C(=O)N1 (stereo not drawn) | inactive
CS(=O)(=O)O | inactive
CC(=O)c1ccccc1O | inactive
Cc1ccc(C#N)cc1 | inactive
O=C(O)c1ccccc1OP(=O)(O)O | inactive
O=c1[nH]c(=O)n([C@H]2C[C@H](O)[C@@H](CO)O2)cc1I | inactive
CC(C)NC(=O)NC(C)C | inactive
CCOC(=O)[C@H](CCc1ccccc1)N[C@@H](C)C(=O)N1[C@H](C(=O)O)C[C@@H]2CCC[C@@H]21 | inactive
COc1cc(C(=O)N2CCCCCCC2)cc(OC)c1OC | inactive
O=C(O)CCCc1ccccc1 | inactive

Structure (SMILES) | Potency
CO/N=C(/C(=O)N[C@@H]1C(=O)N2C(C(=O)OCOC(=O)C(C)(C)C)=C(C)CS[C@H]12)c1csc(N)n1 | inactive
Cc1cc2c(cc1S(N)(=O)=O)S(=O)(=O)CCC2 | inactive
Cc1cc(O)cc2c1O[C@](C)(CCC[C@H](C)CCC[C@H](C)CCCC(C)C)CC2 | inactive
CCOC(=O)c1c(C)n(C)c2ccc(O)cc12 | inactive
O=C(CCCN1CCN(c2ccccn2)CC1)c1ccc(F)cc1 | inactive
CCS(=O)(=O)c1ccc(OC)c(C(=O)OC)c1 | inactive
CC1=CC(C)C(C=O)CC1 (stereo not drawn) | inactive
CCOC(=O)C(=O)OCC | inactive
Cn1c(N)c(N=O)c(=O)n(C)c1=O | inactive
Cc1sccc1Br | inactive
CCCCCSCCCCC | inactive
CC(=O)OCC(=O)[C@@]1(O)CCC2C3CCC4=CC(=O)CC[C@]4(C)C3[C@@H](O)C[C@@]21C (stereo partly drawn) | inactive
O=Cc1cccc([N+](=O)[O-])c1 | inactive
CN(C(=O)c1c(O)c2ccccc2n(C)c1=O)c1ccccc1 | inactive
CC(C)CCCC(C)N (stereo not drawn) | inactive
CCCCOCCOCCOCCCC | inactive
NS(=O)(=O)c1cc(C(=O)O)cc(N2CCCC2)c1Oc1ccccc1 | inactive

assay: qHTS assay to identify small molecule agonists of the estrogen related receptor (ERR) signaling pathway from Tox21 library (AID 1224849; calls by dose curve; further: nearly all actives have a fitted effect of over 15% in size); settings: ERR reporter cell line, ONE-Glo luciferase, 18 h; at 92.4 µM (top of the series) unless noted
In short: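 We plated ERR reporter cells, waited 6 h, added compounds in DMSO by pin tool and incubated them 18 h at 37 C. ONE-Glo was then added and luminescence read after 30 min.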

Structure (SMILES) | activity change, positive = activation
c1ccc(CC2=NCCN2)cc1 | -1.01% [at 42.5 µM] (inactive)
COC(C)(C)CCCC(C)CC=O (stereo not drawn) | 8.65% (inactive)
NS(=O)(=O)c1ccc(C(=O)O)cc1 | 9.6% [at 42.5 µM] (inactive)
COC(=O)c1ccc(C)cc1C1=NC(C)(C(C)C)C(=O)N1 (stereo not drawn) | 4.81% (inactive)
CC(=O)c1ccccc1O | 0.43% (inactive)
O=c1[nH]c(=O)n([C@H]2C[C@H](O)[C@@H](CO)O2)cc1I | 11% [at 42.5 µM] (inactive)
CC(C)NC(=O)NC(C)C | -2.14% (inactive)
CCOC(=O)[C@H](CCc1ccccc1)N[C@@H](C)C(=O)N1[C@H](C(=O)O)C[C@@H]2CCC[C@@H]21 | 3.92% [at 42.5 µM] (inactive)
COc1cc(C(=O)N2CCCCCCC2)cc(OC)c1OC | 8.77% [at 42.5 µM] (inactive)
O=C(O)CCCc1ccccc1 | 7.78% [at 42.5 µM] (inactive)
CO/N=C(/C(=O)N[C@@H]1C(=O)N2C(C(=O)OCOC(=O)C(C)(C)C)=C(C)CS[C@H]12)c1csc(N)n1 | 4.91% [at 42.5 µM] (inactive)
Cc1cc(O)cc2c1O[C@](C)(CCC[C@H](C)CCC[C@H](C)CCCC(C)C)CC2 | 6.7% [at 42.5 µM] (inactive)
CCOC(=O)c1c(C)n(C)c2ccc(O)cc12 | -9.16% [at 42.5 µM] (inactive)
O=C(CCCN1CCN(c2ccccn2)CC1)c1ccc(F)cc1 | -14.3% [at 42.5 µM] (inactive)
CCS(=O)(=O)c1ccc(OC)c(C(=O)OC)c1 | 4.43% [at 42.5 µM] (inactive)
CCOC(=O)C(=O)OCC | 4.42% (inactive)
Cn1c(N)c(N=O)c(=O)n(C)c1=O | -7.21% (inactive)
Cc1sccc1Br | -1.02% [at 42.5 µM] (inactive)
CCCCCSCCCCC | 6.38% (inactive)
O=Cc1cccc([N+](=O)[O-])c1 | -4.24% (inactive)
CN(C(=O)c1c(O)c2ccccc2n(C)c1=O)c1ccccc1 | 0.397% [at 42.5 µM] (inactive)
CCCCOCCOCCOCCCC | 0.577% (inactive)
NS(=O)(=O)c1cc(C(=O)O)cc(N2CCCC2)c1Oc1ccccc1 | 0.186% [at 42.5 µM] (inactive)
